PubChem BioAssay AID588413 (Sanford-Burnham Center for Chemical Genomics, 2011)
The whole screen tested about 340,000 compounds, of which about 2,500 (0.74%) were called active. The sample holds actives, similar compounds and a random draw of the others, so the mix is not that of the screen.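 The calls were made as follows: active = inhibition above about 55% (limit read from the data); inactive = the rest.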

assay: blockers of Gli reporter signaling – luciferase luminescence, Sufu-KO-LIGHT cells, uHTS, primary screen (AID 588413); details: Sufu-KO-LIGHT fibroblasts, at 5 µM, active compounds read high;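 also: 0% = DMSO-treated cells and 100% = wells with medium but no cells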

SMILES	inhibition
Cc1nc2nc[nH]n2c(=O)c1C/C=C/c1ccccc1	26.2% (inactive)
CC(C)(C)OC(=O)C[C@H]1C/C=C\C[C@@H](CC(=O)N[C@H](CO)Cc2ccccc2)C(=O)NC[C@@H](c2ccccc2)OC1=O	4.33% (inactive)
CC(=O)NCc1ccc(S(=O)(=O)NC2CCN(Cc3ccccc3)CC2)cc1	-8.88% (inactive)
Cc1ccc(-c2c[n+](CC(=O)Nc3ccccc3)c3n2CCC3)cc1	-11.4% (inactive)
CCCOc1ccc(Cc2c(O)nc(SC)[nH]c2=O)cc1C	-2.99% (inactive)
COc1cccc(/C=N/Nc2ccc(S(=O)(=O)Nc3ccccc3C(=O)O)cc2[N+](=O)[O-])c1O	6.14% (inactive)
C/C(=N/Nc1nc(-c2ccccc2)c(CC(=O)O)s1)c1ccccc1	-23% (inactive)
Cc1c(C(=O)NCC(c2ccco2)N2CCCC2)oc2ccc(Cl)cc12 (stereo not drawn)	16.9% (inactive)
CC(=O)c1c(O)cc2n(c1=O)-c1ccc(Cl)cc1C2(C)C	-0.02% (inactive)
Cc1ccc(-c2cc(C(=O)NC3CCN(Cc4ccccc4)CC3)c3ccccc3n2)cc1	10.8% (inactive)
O=C(CN(CC1CCCO1)C(=O)CNS(=O)(=O)c1ccc(F)cc1)NCc1ccco1 (stereo not drawn)	0.03% (inactive)
Cc1ccc(S(=O)(=O)NCCC(=O)NC2CCN(Cc3ccccc3)CC2)cc1	3.57% (inactive)
COc1cccc(-n2cc3c(c2-c2ccccc2)c(=O)n(C)c(=O)n3C)c1	1.34% (inactive)
CCOC(=O)[C@H]1[C@H]2COc3ccc(Cl)cc3[C@@H]2N2C(=O)c3cc(C)ccc3NC(=O)[C@@]12C	1.26% (inactive)
Cc1coc2c1c(C)cc1oc(=O)c(CC(=O)NCC(=O)N[C@H](C(=O)O)C(C)C)c(C)c12	23.9% (inactive)
CCOC(=O)C1CCCN(C(=O)C2CCN(S(=O)(=O)c3ccc(Cl)c(C(F)(F)F)c3)CC2)C1 (stereo not drawn)	3.88% (inactive)
CN1CCN(C(=O)/C(=C\c2ccc3c(c2)OCO3)NC(=O)c2cccs2)CC1	-0.95% (inactive)
Cc1cc(C)n(-c2c(F)c(F)c(COC(=O)c3ccccc3)c(F)c2F)n1	6.99% (inactive)
CC(C)c1ccc(S(=O)(=O)N2CCN(C(=O)c3ccc(N4CCCC4)c([N+](=O)[O-])c3)CC2)cc1	-1.24% (inactive)
COC(=O)c1c(C)[nH]c(C(=O)NCCc2ccc(S(N)(=O)=O)cc2)c1C	-12.2% (inactive)
CCOc1cc(C2/C(=C(/O)c3ccc(S(=O)(=O)N4CCCCC4)cc3)C(=O)C(=O)N2CCOC)ccc1O (stereo not drawn)	-6.41% (inactive)

SMILES	inhibition
CC(=O)OCCC(C)C	57.4% (active)
O=C(O)c1ccc(N/N=C/c2ccc3ncccc3c2)cc1	67% (active)
O=[N+]([O-])c1cc([N+](=O)[O-])c(Oc2cc(F)cc(F)c2F)cc1NN1CCCCC1	-2.49% (inactive)
Cc1cnc(NC(=O)c2ccccn2)s1	-50.9% (inactive)
Cc1cc(NC(=O)c2cccc(N3C(=O)CCC3=O)c2)no1	98.8% (active)
O=C(Nc1cc2c3c(c1)C1CCCC1CN3CC1CCCC21)c1ccc([N+](=O)[O-])cc1 (stereo not drawn)	72.5% (active)
NC(=O)C1=C[C@@H](c2ccc3c(c2)OCO3)C[C@@H](OCCCCO)O1	-4.81% (inactive)
N#Cc1cccc(NC(=O)C2CCCN(C(=O)c3ccc(Cl)cc3)C2)c1 (stereo not drawn)	0.96% (inactive)
Cc1ccc(S(=O)(=O)c2cc3c(=O)n4cccc(C)c4nc3n(CCc3ccccc3)c2=N)cc1C	1.35% (inactive)
O=C(c1cccs1)N(Cc1cc2ccccc2[nH]c1=O)CC1CCCO1 (stereo not drawn)	20.4% (inactive)
CC1CN(C(=O)c2ccccc2NS(=O)(=O)c2cccc([N+](=O)[O-])c2)CC(C)O1 (stereo not drawn)	-7.72% (inactive)
COc1ccc(OC)c(CNC(=O)C2CCCN(c3nc4ccccc4o3)C2)c1 (stereo not drawn)	1.69% (inactive)
CCOC(=O)C1(CCOC)CCN(Cc2cc3ccccc3s2)CC1	-4.84% (inactive)
COc1cc(Cl)c(C)cc1NC(=O)CSc1nnc(CN2CCCC2)o1	1.49% (inactive)
CC(C)Oc1ccc(C(=O)NC(C)(C)CO)cc1	-9.97% (inactive)
Cc1ccccc1NC(=O)NC1(C(=O)N2CCCC2)CCCCC1	44.2% (inactive)
COc1cc(C(F)(F)F)c(C(=O)N(C)c2ccc(Cl)cc2)cn1	0.82% (inactive)
CC(=O)c1c(C)[nH]c(C(=O)OCC(=O)Nc2sc3c(c2C#N)CCCC3)c1C	69.3% (active)
CCc1nnc(NC(=O)CCN(c2ccc(C)cc2)S(=O)(=O)c2ccccc2)s1	-7.2% (inactive)
COc1cc(C(=O)OC(C)C(=O)NCC2CCCCC2)cc(NC(=O)c2ccco2)c1OC (stereo not drawn)	61.1% (active)
Cc1cc([N+](=O)[O-])c(-c2ccc(/C=N/n3cnnc3)o2)cc1Cl	95.2% (active)

SMILES	inhibition
Cc1cccc(NC(=O)C2CCCN2S(=O)(=O)c2ccc(F)cc2)c1C (stereo not drawn)	10.9% (inactive)
N#CC(C#N)=CN=c1ccn(Cc2ccc(Cl)cc2Cl)cc1	57.1% (active)
O=C1C=C(c2ccnc3cc(Cl)ccc23)C[C@@H](c2ccc3c(c2)OCO3)C1	66.7% (active)
Cc1ccc(CN(Cc2cccnc2)C(=S)Nc2cc(Cl)ccc2C)cc1	12.8% (inactive)
OCC1(Cc2ccccc2C(F)(F)F)CCN(Cc2cccc3cnccc23)CC1	25.5% (inactive)
C=CCn1c(Oc2ccc(C(=O)OC)cc2)nc2c1c(=O)n(C)c(=O)n2C	1.23% (inactive)
CCOC(=O)c1c(C)[nH]c(C(=O)NCCN2CCOCC2)c1C	17.9% (inactive)
O=C(Nc1ccccc1C(=O)NCC1CCCO1)c1ccccc1F (stereo not drawn)	-6.12% (inactive)
Cc1ccc2c(c1)N(CC(=O)NCCc1ccc(Cl)cc1)C(=O)c1cccnc1O2	-9.76% (inactive)
C/C(=N\Nc1cccc(C(=O)O)c1)c1ccc2c(c1)Nc1ccccc1S2	-35.5% (inactive)
CC(C)OCC(O)CN1CCN(C(c2ccccc2)c2ccccc2)CC1 (stereo not drawn)	76.8% (active)
C=CCNC(=O)COc1coc(CN2CCN(Cc3ccccc3)CC2)cc1=O	3.43% (inactive)
Cn1c(=O)n(C)c2cc(NS(=O)(=O)c3ccc(F)cc3)ccc21	0.54% (inactive)
CCn1c(/C=C/c2ccc([N+](=O)[O-])o2)nc2ccccc2c1=O	80% (active)
C=CCNC(=S)/N=c1/ccccn1Cc1ccccc1	67.3% (active)
C[C@H](CO)N1C[C@H](C)[C@@H](CN(C)Cc2ccc(-c3ccccc3)cc2)Oc2ccc(NC(=O)Cn3cnnn3)cc2C1=O	-7.22% (inactive)
Cc1ccc(OS(=O)(=O)c2ccc(-c3csc(C)n3)s2)c(C)c1	-1.77% (inactive)
CC(=O)N1CCCc2cc(S(=O)(=O)N3CCCC(C(=O)N4CCN(c5cccc(Cl)c5)CC4)C3)ccc21 (stereo not drawn)	64.5% (active)
Cc1nn(C(C)(C)C)c(OC(=O)CC(C)C)c1S(=O)(=O)c1ccccc1	12.6% (inactive)
COc1ccc(C(=O)NCC(=O)N/N=C/c2cccnc2)cc1	-0.02% (inactive)
COc1cc2ccccc2cc1C(=O)N1CCOCC1	-5.57% (inactive)
